This is a sample that favours compounds with a hit; in the whole collection about 22% have one here.
CYP2C19 inhib – inhibitors of human CYP2C19; CYP2C19 Supersomes, luciferin-H EGE luminescence, 30 min; inhibition, % at 5 µM; 96,000 compounds, 21% hits;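 active means CYP2C19 inhibition above a set limit at 5 µM in the primary screen, cut at about 50% in these data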;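 further: plate controls were negative control wells for no effect and 2.5 mM tranylcypromine positive control for full effect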
Target sequence (P33261 whole entry, looked up): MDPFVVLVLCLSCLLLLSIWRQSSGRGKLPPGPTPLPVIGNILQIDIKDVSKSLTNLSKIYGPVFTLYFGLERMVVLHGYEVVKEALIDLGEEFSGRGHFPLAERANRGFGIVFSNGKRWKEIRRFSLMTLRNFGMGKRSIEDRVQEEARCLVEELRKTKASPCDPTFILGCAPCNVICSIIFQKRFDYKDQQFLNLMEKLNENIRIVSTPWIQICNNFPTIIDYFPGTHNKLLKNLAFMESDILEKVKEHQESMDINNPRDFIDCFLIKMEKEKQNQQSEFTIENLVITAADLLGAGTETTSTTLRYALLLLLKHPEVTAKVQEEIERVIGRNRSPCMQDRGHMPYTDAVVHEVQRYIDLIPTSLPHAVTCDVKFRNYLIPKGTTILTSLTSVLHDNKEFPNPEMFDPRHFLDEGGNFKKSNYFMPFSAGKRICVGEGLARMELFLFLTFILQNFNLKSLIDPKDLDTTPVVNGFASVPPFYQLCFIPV
CYP2C9 activ – activators of human CYP2C9; recombinant CYP2C9, luciferin-H conversion, luminescence; active compounds read high; factor 1 = untreated enzyme, 0 = blocked; activation factor at 5 µM; 96,000 compounds, 1.4% hits; AID 1024;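 active means activation factor of 2 or more for CYP2C9 at a 5 µM dose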;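 further: 0 = sulfaphenazole-blocked wells and 1 = vehicle-only wells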
Measles CPE – protection of cells from measles virus. Measles virus-infected cells, CPE protection, absorbance. protection (pct of control), % at 4 µM. 140,000 compounds, 1.5% hits. AID 841; in the data active means protection mostly above about 24%, no sharp cut-off; inactive means mostly below about 26%
CYP2C19 activ – increases human CYP2C19 enzyme activity | P33261 | recombinant CYP2C19, luciferin-H EGE luminescence; active compounds read high; 0 = fully inhibited enzyme, 1 = untreated enzyme | activation factor at 5 µM | 96,000 tested, under 10 active | AID 1025;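 active means activation factor of at least 2 at 5 µM in the primary screen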;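 further: 0 = wells with 2.5 mM tranylcypromine and 1 = vehicle-only wells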
CYP2C9 inh – human CYP2C9 inhibition. 96,000 compounds, 20% hits. inhibition, % at 5 µM. CYP2C9 Supersomes, luciferin-H conversion, luminescence;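 active means blocking of liver enzyme CYP2C9 beyond about 50% at 5 µM, limit read from the data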
* = called active by the depositor; . = not tested or not shown; ! = a repeat was not active.

SMILES	CYP2C19 inhib	CYP2C9 activ	Measles CPE	CYP2C19 activ	CYP2C9 inh
COc1cc(/C=N\n2cnnc2)ccc1OCC(=O)Nc1ccc(C)cc1	16	0.6	5	0.8	44
Cc1occc1-c1nnc(SCC(=O)Nc2ccccc2)n1C(C)c1ccccc1 (stereo unspecified)	89*	0	24	0.1	96*
O=C(CNC(=O)c1ccc(Br)cc1)NCCc1nc2ccccc2[nH]1	29	0.4	22	0.7	58*
CCCc1cc(Nc2cccc(OC)c2)n2ncnc2n1	55*	0.7	10	0.4	34
Cc1ccccc1NC(=O)N(C(C)C)C(C)C	7	0.8	3	0.9	16
N#Cc1c2n(c3c(=O)n(CC(=O)c4ccc(Br)cc4)cnc13)CCCC2	53*	0.9	3	0.5	14
COCCNC(=O)c1nc2ccccc2s1	.	.	1	.	.
O=c1oc2ccccc2c(N2CCCCC2)c1CN1CCCCC1	.	.	25	.	.
Cc1ccc(OCc2ccc(C(=O)N3CCOCC3)cc2)cc1C	71*	1.5	25	0.3	-50
Cc1cccc(NC(=O)C2CCCN(S(=O)(=O)c3cccc4nsnc34)C2)n1 (stereo unspecified)	15	0.5	4	0.8	46
CCOC(=O)c1sc(C)c2c1NC(C)(c1cccs1)NC2=O (stereo unspecified)	31	0.4	29	0.7	63*
OC(COCC(F)(F)C(F)(F)C(F)(F)C(F)F)Cn1c2ccccc2c2ccccc21 (stereo unspecified)	.	.	4	.	.
COc1ccccc1N1CCN(C(=O)c2cc3sccc3n2C)CC1	66*	1.4	4	0.3	-40
COc1nccnc1NS(=O)(=O)c1ccc(NC(=S)NC(=O)c2ccccc2F)cc1	.	.	15	.	.
COC(=O)COc1ccc(S(=O)(=O)Nc2ccccc2C(=O)OC)cc1	96*	2*	6	0	-102
COc1ccc(C(=O)C2CN(c3ccccc3)CC2c2ccc(Cl)cc2)cc1 (stereo unspecified)	47	0.4	4	0.5	63*
CCOC(=O)Cn1c(=O)oc2cc(S(=O)(=O)NCCc3ccc(OCC)c(OCC)c3)ccc21	43	0.4	.	0.6	56*
CCn1c(COc2cccc3ccccc23)nnc1SCC(=O)OC1CCCCC1	88*	0.5	28	0.1	48
COc1cc(C)c(Cl)c(C)c1S(=O)(=O)NCc1ccc2c(c1)OCO2	25	1.4	38	0.8	-36
CCCC(=O)Nc1ccc(NC(=O)c2cccs2)cn1	-7	0.9	3	1.1	10
Cc1ccc2[nH]c3c(=O)n(CCCN4CCOCC4)cnc3c2c1	68*	1	4	0.3	-1
CCC(=O)c1ccc(N2CCCCCC2)c(F)c1	68*	0.5	4	0.3	52*
CC(Oc1ccc2c(-c3ccccc3)cc(=O)oc2c1)C(=O)O (stereo unspecified)	9	0.3	31	0.9	74*
Cc1ccc(-c2cn3cccnc3n2)cc1NC(=O)c1ccc(Br)o1	-9	0.8	13	1.1	18
COc1cc(Cn2c(C(=O)O)cc3sccc32)cc(OC)c1OC	71*	0.6	7	0.3	41
SMILES	CYP2C19 inhib	CYP2C9 activ	Measles CPE	CYP2C19 activ	CYP2C9 inh
CC(CCc1ccccc1)NC(=O)c1ccccc1 (stereo unspecified)	66*	0.1	24	0.3	91*
CCN(CCCNC(=O)C1CCCN(S(=O)(=O)c2cnc[nH]2)C1)c1ccccc1 (stereo unspecified)	78*	0.5	9	0.2	52*
CCCCCCCCC(=O)N/N=C(\C)c1ccc(O)cc1O	.	.	2	.	.
Cc1ccc(S(=O)(=O)C(F)(F)F)cc1NC(=O)c1cccnc1	.	.	5	.	.
CCOC(=O)N1CCN(CCC(=O)Nc2cccc(Br)c2)CC1	65*!	0.4	10	0.3	58*!
C/C(=N\NC(=O)c1ccccn1)C12CC3CC(CC(C3)C1)C2	-5	1	1	1	4
N=c1c(C(=O)NCc2ccco2)cc2c(=O)n3ccccc3nc2n1Cc1ccc(Cl)cc1	39	0.4	6	0.6	64*
Cc1ccc(-c2nc3cc(NC(=O)C(C)C)ccc3o2)cc1	-2	1	6	1	-2
c1cncc(-c2noc(CC3CCCCC3)n2)c1	80*	1.1	9	0.2	-9
CCOc1ccc(-c2cnc3n2CCC3)cc1	-2	0.9	3	1	8
CC/C(=C\C(=O)c1ccncc1)Nc1ccc(O)cc1	87*	0.6	4	0.1	41
CC(NC(=O)CCSc1nc(-c2ccco2)cc(C(F)(F)F)n1)c1ccccc1 (stereo unspecified)	53*	0.5	5	0.5	47

Screening data deposited in PubChem BioAssay by several laboratories.
